In article PMC7862700, “An all-to-all approach to the identification of sequence-specific readers for epigenetic DNA modifications on cytosine” one finds binding signal data, which are given here for 2 sequences.

Common to all, as to test: DAPPL (digital affinity profiling via proximity ligation, sequencing); 10 mM Tris-HCl pH 7.5, 50 mM NaCl, 1 mM DTT, 4% glycerol, room temperature, 30 min; GST-TFs on glutathione beads, 16-mer random dsDNA library, 0.1% formaldehyde crosslink after washing; high values mean tight binding
Common to all, as to conditions: protein: recombinant; tags: N-terminal GST; dsDNA, one strand shown

In experiment [1] the target is T1, FLI1 (Homo sapiens, UniProt Q01543 1-452).
T1 sequence: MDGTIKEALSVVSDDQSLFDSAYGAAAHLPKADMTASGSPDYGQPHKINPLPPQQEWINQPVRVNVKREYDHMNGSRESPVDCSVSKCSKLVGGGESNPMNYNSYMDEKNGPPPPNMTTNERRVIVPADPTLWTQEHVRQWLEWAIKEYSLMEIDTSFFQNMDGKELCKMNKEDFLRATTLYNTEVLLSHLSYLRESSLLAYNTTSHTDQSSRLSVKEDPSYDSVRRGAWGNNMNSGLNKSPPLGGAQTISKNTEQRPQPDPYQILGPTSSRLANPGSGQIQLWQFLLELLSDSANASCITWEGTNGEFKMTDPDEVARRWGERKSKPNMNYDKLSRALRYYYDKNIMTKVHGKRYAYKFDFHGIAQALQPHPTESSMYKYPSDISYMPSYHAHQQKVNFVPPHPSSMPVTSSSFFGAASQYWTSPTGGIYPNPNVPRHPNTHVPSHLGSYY
The gist of the method: (§1)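 Each value of binding signal is a hexamer's read frequency for a factor divided by the same hexamer's frequency in the tag-only sample. Barcoded, bead-captured GST fusions of human transcription factors made in yeast were pooled with that sample and incubated with 200 nmole of a random double-stranded 16-mer DNA library in Tris/NaCl/DTT/glycerol buffer at room temperature for 30 min. Washing, 0.1% formaldehyde crosslinking, proximity ligation, PCR and Illumina NextSeq500 sequencing followed.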

The target of experiment [2] is T2, ELK1 (Homo sapiens, UniProt P19419 1-428).
T2 sequence: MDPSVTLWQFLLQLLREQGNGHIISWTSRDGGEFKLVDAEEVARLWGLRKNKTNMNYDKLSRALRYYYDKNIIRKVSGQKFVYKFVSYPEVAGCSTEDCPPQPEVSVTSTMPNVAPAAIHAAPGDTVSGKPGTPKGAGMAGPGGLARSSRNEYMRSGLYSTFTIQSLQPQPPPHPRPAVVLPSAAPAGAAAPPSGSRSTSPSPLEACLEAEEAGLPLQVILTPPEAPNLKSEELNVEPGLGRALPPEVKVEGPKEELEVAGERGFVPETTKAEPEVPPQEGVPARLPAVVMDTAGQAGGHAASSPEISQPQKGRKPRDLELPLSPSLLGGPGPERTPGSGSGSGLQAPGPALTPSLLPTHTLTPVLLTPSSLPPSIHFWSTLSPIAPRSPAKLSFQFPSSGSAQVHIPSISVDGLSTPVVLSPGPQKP
The gist of the method:
as §1

The target in experiment [3] is T3, GABPA (Homo sapiens, UniProt Q06546 1-454).
T3 sequence: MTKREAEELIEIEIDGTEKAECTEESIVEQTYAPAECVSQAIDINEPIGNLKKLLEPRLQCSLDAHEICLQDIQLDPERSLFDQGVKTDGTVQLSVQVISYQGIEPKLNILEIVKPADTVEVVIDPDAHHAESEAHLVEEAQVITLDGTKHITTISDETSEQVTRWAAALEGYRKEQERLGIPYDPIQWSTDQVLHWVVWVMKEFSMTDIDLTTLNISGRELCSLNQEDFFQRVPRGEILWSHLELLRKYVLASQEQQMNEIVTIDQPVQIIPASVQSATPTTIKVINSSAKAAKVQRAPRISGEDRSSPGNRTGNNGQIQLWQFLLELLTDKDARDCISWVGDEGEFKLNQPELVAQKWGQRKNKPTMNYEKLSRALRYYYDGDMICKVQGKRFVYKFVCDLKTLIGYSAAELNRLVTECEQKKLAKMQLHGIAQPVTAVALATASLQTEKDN
The gist of the method: as §1

Experiment [4] deals with T4, ERG (Homo sapiens, UniProt P11308 1-479).
T4 sequence: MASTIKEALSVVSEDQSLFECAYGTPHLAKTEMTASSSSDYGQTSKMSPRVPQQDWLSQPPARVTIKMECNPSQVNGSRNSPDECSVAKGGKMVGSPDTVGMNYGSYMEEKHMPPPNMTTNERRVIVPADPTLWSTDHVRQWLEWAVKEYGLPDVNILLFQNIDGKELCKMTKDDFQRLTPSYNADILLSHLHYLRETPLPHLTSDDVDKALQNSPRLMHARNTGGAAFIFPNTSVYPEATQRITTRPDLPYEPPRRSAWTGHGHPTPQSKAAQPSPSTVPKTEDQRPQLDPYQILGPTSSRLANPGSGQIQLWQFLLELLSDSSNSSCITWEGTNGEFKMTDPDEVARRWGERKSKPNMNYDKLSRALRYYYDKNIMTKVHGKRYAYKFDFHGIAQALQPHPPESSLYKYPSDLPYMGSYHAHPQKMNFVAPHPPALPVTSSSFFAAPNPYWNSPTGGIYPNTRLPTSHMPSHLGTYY
The gist of the method:
as §1

Experiment [5] deals with ELF1 (Homo sapiens, UniProt P32519 1-619). The gist of the method:
as §1

Experiment [6] addresses T5, EHF (Homo sapiens, UniProt Q9NZC4 1-300).
T5 sequence: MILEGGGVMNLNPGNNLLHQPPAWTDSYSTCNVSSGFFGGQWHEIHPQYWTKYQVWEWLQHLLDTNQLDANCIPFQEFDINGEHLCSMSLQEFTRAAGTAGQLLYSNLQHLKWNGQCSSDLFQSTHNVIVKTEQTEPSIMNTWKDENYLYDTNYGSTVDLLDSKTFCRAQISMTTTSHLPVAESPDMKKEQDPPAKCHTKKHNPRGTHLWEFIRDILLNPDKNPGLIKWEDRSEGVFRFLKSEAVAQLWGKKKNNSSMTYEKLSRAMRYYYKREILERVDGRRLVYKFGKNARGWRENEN
The gist of the method:
as §1

Experiment [7] concerns the target SPI1 (Homo sapiens, UniProt P17947 1-270). The gist of the method:
as §1

Experiment [8] concerns the target SPIB (Homo sapiens, UniProt Q01892 1-262). The gist of the method: as §1
Experiment [9] concerns the target T6, ELK3 (Homo sapiens, UniProt P41970 1-407).
T6 sequence: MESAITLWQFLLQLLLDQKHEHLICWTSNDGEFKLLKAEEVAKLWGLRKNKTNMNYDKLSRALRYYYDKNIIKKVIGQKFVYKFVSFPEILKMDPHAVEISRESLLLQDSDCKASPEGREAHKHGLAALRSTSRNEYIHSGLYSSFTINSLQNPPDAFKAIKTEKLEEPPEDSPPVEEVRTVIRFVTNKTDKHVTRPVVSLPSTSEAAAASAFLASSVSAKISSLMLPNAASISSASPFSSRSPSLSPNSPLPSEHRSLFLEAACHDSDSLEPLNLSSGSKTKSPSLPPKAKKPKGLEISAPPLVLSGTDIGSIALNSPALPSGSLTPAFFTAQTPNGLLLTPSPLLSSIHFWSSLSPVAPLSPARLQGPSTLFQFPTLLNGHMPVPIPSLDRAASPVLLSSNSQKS
The gist of the method: as §1

In experiment [10] the target is T7, FEV (Homo sapiens, UniProt Q99581 1-238).
T7 sequence: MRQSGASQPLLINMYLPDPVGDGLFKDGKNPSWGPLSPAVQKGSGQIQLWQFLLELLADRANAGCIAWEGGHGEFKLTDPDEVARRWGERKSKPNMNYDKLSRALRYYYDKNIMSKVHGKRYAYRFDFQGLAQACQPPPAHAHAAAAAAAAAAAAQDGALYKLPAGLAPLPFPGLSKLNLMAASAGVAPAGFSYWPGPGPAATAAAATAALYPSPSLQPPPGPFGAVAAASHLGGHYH
The gist of the method:
as §1

For experiment [11], the target named is ETV5 (Homo sapiens, UniProt P41161 1-510). The gist of the method:
as §1

Experiment [12] has as its target T8, SPIC (Homo sapiens, UniProt Q8N5J4 1-248).
T8 sequence: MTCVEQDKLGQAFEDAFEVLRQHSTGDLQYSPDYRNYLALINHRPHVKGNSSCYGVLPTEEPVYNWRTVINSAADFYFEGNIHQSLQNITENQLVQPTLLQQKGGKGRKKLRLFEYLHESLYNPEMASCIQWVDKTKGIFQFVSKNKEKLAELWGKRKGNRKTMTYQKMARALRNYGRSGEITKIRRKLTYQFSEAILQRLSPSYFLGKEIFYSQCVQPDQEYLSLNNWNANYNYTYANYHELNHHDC
The gist of the method: as §1

Experiment [13] deals with ELF4 (Homo sapiens, UniProt Q99607 1-663). The gist of the method: as §1
ELF4, sequence (Q99607 whole entry): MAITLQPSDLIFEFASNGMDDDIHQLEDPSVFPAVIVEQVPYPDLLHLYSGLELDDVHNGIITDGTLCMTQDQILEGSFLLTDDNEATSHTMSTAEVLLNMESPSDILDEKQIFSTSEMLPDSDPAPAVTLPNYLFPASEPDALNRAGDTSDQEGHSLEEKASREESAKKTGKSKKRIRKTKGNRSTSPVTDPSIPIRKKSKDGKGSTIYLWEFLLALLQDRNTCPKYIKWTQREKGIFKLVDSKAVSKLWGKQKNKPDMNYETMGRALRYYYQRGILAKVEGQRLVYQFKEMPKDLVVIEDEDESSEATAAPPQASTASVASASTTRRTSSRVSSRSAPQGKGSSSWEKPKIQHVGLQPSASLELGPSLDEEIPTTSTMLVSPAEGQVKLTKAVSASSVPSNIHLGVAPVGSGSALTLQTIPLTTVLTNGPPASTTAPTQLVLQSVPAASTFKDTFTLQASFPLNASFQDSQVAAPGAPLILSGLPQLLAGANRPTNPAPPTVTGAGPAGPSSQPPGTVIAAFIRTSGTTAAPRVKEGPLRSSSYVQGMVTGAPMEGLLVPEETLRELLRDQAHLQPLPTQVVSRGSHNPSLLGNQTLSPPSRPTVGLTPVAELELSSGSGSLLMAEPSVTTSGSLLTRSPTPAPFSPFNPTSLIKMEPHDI
Experiment [14] deals with T9, ELK4 (Homo sapiens, UniProt P28324-2 1-405).
T9 sequence: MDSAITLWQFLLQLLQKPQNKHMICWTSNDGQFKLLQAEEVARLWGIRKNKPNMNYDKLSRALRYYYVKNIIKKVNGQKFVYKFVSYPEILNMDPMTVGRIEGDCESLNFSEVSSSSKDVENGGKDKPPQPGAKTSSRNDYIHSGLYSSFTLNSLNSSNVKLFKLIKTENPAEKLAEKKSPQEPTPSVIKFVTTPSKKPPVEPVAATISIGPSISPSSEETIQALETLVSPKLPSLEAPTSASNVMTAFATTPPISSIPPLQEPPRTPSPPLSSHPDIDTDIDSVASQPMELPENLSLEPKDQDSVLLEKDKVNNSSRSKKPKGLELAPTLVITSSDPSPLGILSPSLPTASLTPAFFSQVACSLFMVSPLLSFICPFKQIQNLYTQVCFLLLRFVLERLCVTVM
The gist of the method: as §1

Experiment [15] has as its target T10, ETV2 (Homo sapiens, UniProt O00321 1-342).
T10 sequence: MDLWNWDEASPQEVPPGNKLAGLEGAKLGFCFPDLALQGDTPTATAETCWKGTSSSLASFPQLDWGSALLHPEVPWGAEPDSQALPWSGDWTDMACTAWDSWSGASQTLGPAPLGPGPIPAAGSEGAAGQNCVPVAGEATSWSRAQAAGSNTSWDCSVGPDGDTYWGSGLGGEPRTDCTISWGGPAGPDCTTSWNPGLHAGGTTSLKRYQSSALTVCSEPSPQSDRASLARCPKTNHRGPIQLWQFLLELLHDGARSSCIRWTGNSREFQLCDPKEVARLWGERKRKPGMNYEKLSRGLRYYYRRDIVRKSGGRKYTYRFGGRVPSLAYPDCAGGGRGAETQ
The gist of the method: as §1

Experiment [16] has as its target T11, ELF3 (Homo sapiens, UniProt P78545 1-371).
T11 sequence: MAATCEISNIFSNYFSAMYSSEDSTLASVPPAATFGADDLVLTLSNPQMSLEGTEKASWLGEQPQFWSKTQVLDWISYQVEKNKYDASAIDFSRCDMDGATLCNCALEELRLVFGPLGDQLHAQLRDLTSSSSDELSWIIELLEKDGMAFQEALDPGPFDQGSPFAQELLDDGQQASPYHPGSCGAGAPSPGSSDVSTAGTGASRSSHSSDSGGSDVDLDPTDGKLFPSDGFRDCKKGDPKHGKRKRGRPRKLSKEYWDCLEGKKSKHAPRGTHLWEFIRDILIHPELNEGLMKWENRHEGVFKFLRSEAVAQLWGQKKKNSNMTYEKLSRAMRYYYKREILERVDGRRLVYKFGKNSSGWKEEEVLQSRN
The gist of the method: as §1

The target of experiment [17] is ETV1 (Homo sapiens, UniProt P50549 1-477). The gist of the method:
as §1

ETV5, sequence (P41161 whole entry): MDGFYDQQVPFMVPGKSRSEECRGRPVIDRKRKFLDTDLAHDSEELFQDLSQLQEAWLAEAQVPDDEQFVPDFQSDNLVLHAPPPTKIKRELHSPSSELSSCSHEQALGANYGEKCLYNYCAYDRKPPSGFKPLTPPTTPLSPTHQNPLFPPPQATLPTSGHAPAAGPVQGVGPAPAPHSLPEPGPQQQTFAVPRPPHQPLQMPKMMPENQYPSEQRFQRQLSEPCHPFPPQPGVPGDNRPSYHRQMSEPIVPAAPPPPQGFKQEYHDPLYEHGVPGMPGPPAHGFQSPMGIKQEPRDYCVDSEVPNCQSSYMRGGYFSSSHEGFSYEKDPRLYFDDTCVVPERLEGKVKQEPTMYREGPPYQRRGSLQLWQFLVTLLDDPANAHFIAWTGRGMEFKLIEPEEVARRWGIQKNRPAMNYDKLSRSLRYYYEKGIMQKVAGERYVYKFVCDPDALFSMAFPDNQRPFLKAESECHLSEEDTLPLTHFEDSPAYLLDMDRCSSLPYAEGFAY
SPIB, sequence (Q01892 whole entry): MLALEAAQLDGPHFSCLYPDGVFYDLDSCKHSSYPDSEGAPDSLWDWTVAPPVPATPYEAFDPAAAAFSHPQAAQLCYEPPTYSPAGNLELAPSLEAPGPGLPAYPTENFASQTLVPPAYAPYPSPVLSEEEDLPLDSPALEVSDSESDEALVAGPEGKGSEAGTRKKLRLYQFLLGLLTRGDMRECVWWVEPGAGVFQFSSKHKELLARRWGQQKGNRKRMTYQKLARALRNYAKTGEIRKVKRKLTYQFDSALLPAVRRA
ETV1, sequence (P50549 whole entry): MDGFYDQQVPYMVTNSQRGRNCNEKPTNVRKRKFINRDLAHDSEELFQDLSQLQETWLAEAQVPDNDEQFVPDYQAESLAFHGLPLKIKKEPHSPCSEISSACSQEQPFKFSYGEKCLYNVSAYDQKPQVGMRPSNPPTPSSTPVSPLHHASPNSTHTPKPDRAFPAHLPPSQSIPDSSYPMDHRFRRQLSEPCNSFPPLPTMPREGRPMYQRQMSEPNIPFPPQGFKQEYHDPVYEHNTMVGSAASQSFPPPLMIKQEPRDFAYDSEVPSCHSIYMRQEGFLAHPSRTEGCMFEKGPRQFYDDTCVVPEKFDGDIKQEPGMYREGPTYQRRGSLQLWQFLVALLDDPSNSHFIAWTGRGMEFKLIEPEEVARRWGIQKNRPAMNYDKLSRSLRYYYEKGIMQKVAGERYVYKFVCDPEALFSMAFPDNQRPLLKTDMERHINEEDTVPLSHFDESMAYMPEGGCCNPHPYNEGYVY
ELF1, sequence (P32519 whole entry): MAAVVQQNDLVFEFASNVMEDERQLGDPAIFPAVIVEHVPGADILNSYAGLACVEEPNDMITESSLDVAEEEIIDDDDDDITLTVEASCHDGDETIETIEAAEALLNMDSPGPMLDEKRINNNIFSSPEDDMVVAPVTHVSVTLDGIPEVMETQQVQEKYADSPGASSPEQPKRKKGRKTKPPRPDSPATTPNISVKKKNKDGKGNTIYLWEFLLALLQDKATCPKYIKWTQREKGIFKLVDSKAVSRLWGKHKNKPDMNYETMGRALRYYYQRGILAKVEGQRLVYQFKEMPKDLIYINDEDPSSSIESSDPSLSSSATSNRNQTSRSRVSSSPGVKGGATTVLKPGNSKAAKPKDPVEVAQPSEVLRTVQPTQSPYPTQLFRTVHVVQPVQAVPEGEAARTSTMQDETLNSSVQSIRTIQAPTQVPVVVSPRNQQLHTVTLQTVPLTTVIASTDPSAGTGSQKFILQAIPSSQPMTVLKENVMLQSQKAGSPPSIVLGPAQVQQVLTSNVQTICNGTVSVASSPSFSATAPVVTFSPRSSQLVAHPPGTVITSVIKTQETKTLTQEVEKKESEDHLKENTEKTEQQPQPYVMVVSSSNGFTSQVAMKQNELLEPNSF

Consider TGTCCC, for which the binding signal was 1.27 fold enrichment (6-mer frequency, TF over GST control) in experiment [1]; 1.35 fold enrichment (6-mer frequency, TF over GST control) in [2]; 1.33 fold enrichment (6-mer frequency, TF over GST control) in experiment [3]; 1.38 fold enrichment (6-mer frequency, TF over GST control) in experiment [4]; 1.28 fold enrichment (6-mer frequency, TF over GST control) in [5]; 1.32 fold enrichment (6-mer frequency, TF over GST control) in [6]. Moreover, the binding signal is 1.22 fold enrichment (6-mer frequency, TF over GST control) in experiment [7]; 1.36 fold enrichment (6-mer frequency, TF over GST control) in experiment [8]; 1.47 fold enrichment (6-mer frequency, TF over GST control) in experiment [9]; 1.39 fold enrichment (6-mer frequency, TF over GST control) in [10]; 1.35 fold enrichment (6-mer frequency, TF over GST control) in experiment [11]; 1.26 fold enrichment (6-mer frequency, TF over GST control) in experiment [12]. For the same sequence, the binding signal is 1.29 fold enrichment (6-mer frequency, TF over GST control) in experiment [13]; 1.4 fold enrichment (6-mer frequency, TF over GST control) in [14]; 1.44 fold enrichment (6-mer frequency, TF over GST control) in [15]; 1.65 fold enrichment (6-mer frequency, TF over GST control) in experiment [16]; 1.31 fold enrichment (6-mer frequency, TF over GST control) in experiment [17].

As to CAACTG, the binding signal in experiment [1] is 1.18 fold enrichment (6-mer frequency, TF over GST control); in experiment [2], 1.15 fold enrichment (6-mer frequency, TF over GST control); in [3] it was 1.15 fold enrichment (6-mer frequency, TF over GST control); in [4], 1.2 fold enrichment (6-mer frequency, TF over GST control); in experiment [5] it was 1.27 fold enrichment (6-mer frequency, TF over GST control); in [6] it was 1.17 fold enrichment (6-mer frequency, TF over GST control). Besides, the binding signal in experiment [7] was 1.05 fold enrichment (6-mer frequency, TF over GST control); in experiment [8], 1.13 fold enrichment (6-mer frequency, TF over GST control); in [9], 1.09 fold enrichment (6-mer frequency, TF over GST control); in experiment [10], 1.14 fold enrichment (6-mer frequency, TF over GST control); in experiment [11] it was 1.11 fold enrichment (6-mer frequency, TF over GST control); in [12], 1.13 fold enrichment (6-mer frequency, TF over GST control). In addition, the binding signal in experiment [13] is 1.07 fold enrichment (6-mer frequency, TF over GST control); in [14], 1.21 fold enrichment (6-mer frequency, TF over GST control); in [15], 1.23 fold enrichment (6-mer frequency, TF over GST control); in experiment [16], 1.26 fold enrichment (6-mer frequency, TF over GST control); in [17], 1.19 fold enrichment (6-mer frequency, TF over GST control).
